Results on 40 molecules are retold here after PubChem BioAssay (Tox21).

Results filed as inconclusive are left out. Active and inactive are the calls of the source. Calls follow the shape of the dose curve; as a rule, active = well fitted activation curve with a large enough effect in the repeat runs; inconclusive = weak or mixed curves; inactive = no such curve, though single readings can be large or run the other way.
% is scaled to controls: 0 for no effect and ±100 for the full control effect; potency is read from the fitted curve at half-maximal effect.

The assay deals with Nuclear receptor subfamily 1 group I member 2 (Homo sapiens) (UniProt O75469). Put plainly: Human pregnane X receptor (PXR) small molecule agonists, qHTS assay (AID 1346982). Also: nearly all actives have a fitted effect of over 35% in size. Conditions: PXR-Luc HepG2, CYP3A4 luciferase reporter, 24 h; series mostly up to 92.4 µM; activation: at the top concentration. The text has this: National Center for Advancing Translational Sciences [NCATS]
Sequence of Nuclear receptor subfamily 1 group I member 2 (Homo sapiens) (O75469 whole entry, looked up): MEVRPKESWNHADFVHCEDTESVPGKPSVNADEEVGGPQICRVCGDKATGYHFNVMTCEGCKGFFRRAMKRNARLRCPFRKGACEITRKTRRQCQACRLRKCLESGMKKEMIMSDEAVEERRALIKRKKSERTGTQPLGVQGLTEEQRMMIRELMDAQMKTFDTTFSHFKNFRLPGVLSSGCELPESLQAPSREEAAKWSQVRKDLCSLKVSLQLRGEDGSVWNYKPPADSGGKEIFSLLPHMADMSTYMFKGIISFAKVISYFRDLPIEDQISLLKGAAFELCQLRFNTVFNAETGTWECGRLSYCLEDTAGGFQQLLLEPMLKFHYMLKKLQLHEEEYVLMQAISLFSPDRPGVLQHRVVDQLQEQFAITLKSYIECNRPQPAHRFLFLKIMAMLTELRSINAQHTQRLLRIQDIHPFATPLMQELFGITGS
NIH Chemical Genomics Center [NCGC]
U.S. Environmental Protection Agency [EPA]
National Institutes of Environmental Health Sciences [NIEHS]
National Toxicology Program [NTP]
The human pregnane X receptor (hPXR) regulates the expression of several drug metabolizing enzymes and induction of these proteins is a major mechanism for developing drug resistance in cancer. One such key enzyme catalyzing the drug metabolism is cytochrome P450 3A4 (CYP3A4). Changes in CYP3A4 expression affect drug metabolism, thereby reducing the therapeutic efficacy and altering toxicological response to a drug and which finally causes adverse drug interaction. To screen Tox21 libraries for compounds that activate hPXR-mediated CYP3A4 gene expression, PXR-Luc HepG2 cells were used.
PXR-Luc HepG2 cells were dispensed at 2,000 per well in 5uL of assay medium containing 5% charcoal-stripped FBS into white solid bottom 1536-well plates (Corning Life Sciences, Corning, NY) using a Multidrop Combi (Thermo Scientific, Waltham, MA) dispenser. The assay plates were incubated at 37 C and 5% CO2 for 5hr, and then 23nL of compounds dissolved in DMSO and positive control were transferred using a Pintool station (Wako, San Diego, CA). The assay plates were incubated at 37C and 5% CO2 for 24hr. For luciferase read, 4uL of ONE-Glo reagent (Promega Corporation, Madison, WI) was added to each well of the assay plates using Flying Reagent Dispenser (FRD, Aurora Discovery, San Diego, CA) and incubated the assay plates at room temperature for 30min. The luminescence signal was quantified using a ViewLux plate reader (Perkin Elmer, Shelton, CT).
In the case of `CC(COc1ccc(Oc2ccccc2)cc1)Oc1ccccn1` (stereo not given), the Potency is 17.2 µM (active).
As to `CC(C(O)c1ccccc1)N(C)C/C=C/c1ccccc1` (stereo not given), the “activation” value is 24.6% [at 42.5 µM] (inactive).
The same measure, in the same setting: next, `COC(=O)C(C)Oc1ccc(Oc2ccc(Cl)cc2Cl)cc1` (stereo not given): 8.51% (inactive).
The same measure, in the same setting: next, `CCCCN(CCCCO)N=O`: 10.3% (inactive).
On the same count and under the same terms, next, `CNCC(=O)c1ccc(O)c(O)c1`: -4.53% [at 42.5 µM] (inactive).
Turning to `CCN(CC)CCOC(=O)C(C)(c1ccccc1)c1ccccc1`, the Potency was 13.3 µM (active).
As to `CNC(=O)Oc1ccccc1C1OCCO1`, the “activation” value is -0.0144% (inactive).
Take `NC(=S)C(N)=S`: the “activation” value was -5.42% (inactive).
Take `CNC(=O)Oc1c(C(C)(C)C)cc(C)cc1C(C)(C)C`: the “activation” value was 24.1% (inactive).
Still for that read-out and setting: next, `Cc1ccccc1CO[C@@H]1C[C@@]2(C(C)C)CC[C@]1(C)O2`: 8.97% (inactive).
`OC(Cn1cncn1)(c1ccc(F)cc1)c1ccccc1F` (stereo not given): the “activation” value was 13% (inactive).
As to `[Cl][Sn]([Cl])([Cl])[Cl]`, the “activation” value is 1.76% (inactive).
Still for that read-out and setting: the result for `BrCCCCCCBr` reads 3.77% (inactive); that for `Clc1cccc(N2CCNCC2)c1`, 7.47% [at 42.5 µM] (inactive).
With `CCOP(=S)(OCC)SCSc1ccc(Cl)cc1`, the Potency was 10.9 µM (active).
Consider `C1CCC(C2CCCCC2)CC1`, for which the “activation” value is 8.55% (inactive).
For `O=C(CCCN1CCC(n2c(=O)[nH]c3ccccc32)CC1)c1ccc(F)cc1`, the Potency was 13.3 µM (active).
With `Nc1cc2c3c(c1)C(c1ccccc1)=N[C@@H](NC(=O)c1cccnc1)C(=O)N3CC2`, the Potency was 61.1 µM (active).
With `CC(=O)Nc1cc([As](=O)(O)O)ccc1O`, the “activation” value was -4.52% [at 42.5 µM] (inactive).
On the same count and under the same terms, next, `CC(N)=S`: 8.15% (inactive); `C[C@]12CC[C@H]3[C@@H](CCC4=CC(=O)CC[C@@]43C)[C@@H]1CC[C@@H]2C(=O)O`: -4.42% [at 42.5 µM] (inactive); `ClCCOCOCCCl`: 8% (inactive).
As for `O=[N+]([O-])c1cccc2cccnc12`, the Potency was 35.3 µM (active).
For the molecule `Cc1ncsc1CCCl`, the “activation” value was -6.92% [at 42.5 µM] (inactive).
On the same count and under the same terms, next, `CC(C)CP(=S)(S)CC(C)C`: 12.1% (inactive).
On the same count and under the same terms, next, `CCCCOC(=O)c1ccccc1N`: 13% (inactive); `CC(C)COP(=O)(OCC(C)C)OCC(C)C`: -8.33% (inactive).
For the molecule `CC(C)(C)C(=O)C(Oc1ccc(Cl)cc1)n1cncn1` (stereo not given), the Potency is 27.3 µM (active).
On to `COc1cc(OC)nc(NC(=O)NS(=O)(=O)c2ncccc2OCC(F)(F)F)n1`, for which the “activation” value was -0.0633% (inactive).
Same read-out and setting: the result for `Cc1cccc(C#N)c1` reads 1.72% (inactive); that for `CCOC(=O)CP(=O)(OCC)OCC`, 10.3% (inactive); that for `NC(=O)O`, -4.63% (inactive).
Still for that read-out and setting: the result for `Cc1ncc(CNC(=O)N(CCCl)N=O)c(N)n1` reads -8.64% [at 42.5 µM] (inactive); that for `OCCSCSCCO`, 8.41% (inactive); that for `O=C1OC(c2ccc(O)c(S(=O)(=O)O)c2)(c2ccc(O)c(S(=O)(=O)O)c2)c2c(Br)c(Br)c(Br)c(Br)c21`, -13.8% [at 42.5 µM] (inactive).
As for `O=C(Nc1ccccc1)N(Cc1ccc(Cl)cc1)C1CCCC1`, the Potency is 6.11 µM (active).
On to `COC(=O)c1ccccc1S(=O)(=O)NC(=O)N(C)c1nc(C)nc(OC)n1`, for which the “activation” value was 0.66% (inactive).
For `CCOP(=O)(OCC)OP(=O)(OCC)OCC`, the “activation” value was -7.02% (inactive).
As for `N#CCNCC#N`, the “activation” value was 10.3% (inactive).
The same measure, in the same setting: the result for `O=C(Cc1ccccc1)OCc1ccccc1` reads 3.79% (inactive).
